# This is part of a sample that, as a whole, favours compounds with a hit. Of some 83,000 tested, about 20% had one in any assay.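 Single-dose data. Exposure time 48 hours. Values below 10 considered active.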 A number with no mark means an inactive call. The source made the active and inactive calls.
# Tested on: SK-MEL-2 melanoma
# Assay: NCI-60 one-dose screen, 48 h (100 = growth as untreated, 0 = no growth, -100 = all killed)
# Details: 10 µM unless noted
row,SMILES,growth
1,COc1ccc(Sc2ccc3[nH]c(=O)nc(N)c3c2)cc1,104%
2,CCN1C(=O)C2(Nc3ccccc3S2)c2cc(C)ccc21 (configuration not stated),111%
3,CCOC(=O)c1cn2c3c(cc(F)cc3c1=O)C(CC)c1ccccc1C2 (configuration not stated),96.8%
4,Cc1nn(CC(=O)O)c2c1C(=O)CC(C)(C)C2,113%
5,O=C1/C(=C/c2ccc(Oc3ccccc3)cc2)N=C(c2ccccc2)N1CCc1cccs1,75.5%
6,COc1cccc(C2C3=C(COC3=O)N(CCO)c3cc4c(cc32)OCO4)c1 (configuration not stated),33%
7,COc1ccc2c(c1)c(=O)oc1c(C)c(OCC(C)=O)ccc12,115%
8,CC1=C(C/C=C(\C)CCC[C@H](C)CCC[C@H](C)CCCC(C)C)C(=O)c2ccccc2C1=O,114%
9,O=S(=O)(OCCO)c1ccccc1,102%
10,COc1ccc(-c2nc3sccn3c2/C=C/C(=O)c2cc(OC)c(OC)c(OC)c2)cc1OC,-7.87% (active)
11,Cc1nc(NN)c([N+](=O)[O-])c(NN)n1,104%
12,COc1cc(/C=C2\C(=O)N(c3c(Cl)cccc3Cl)c3ccccc32)cc(OC)c1O,36%
13,COc1cc(C2C3=C(COC3=O)N(CCO)c3cc4c(cc32)OCO4)cc(OC)c1O (configuration not stated),25%
14,COc1ccccc1CNCCCCCCCCCCCCN1C(=O)c2ccc3c4c(ccc(c24)C1=O)C(=O)N(CCCCCCCCCCCCNCc1ccccc1OC)C3=O,107%
15,CCCCCCCCCCCCCCCC[N+]1(C)CCOCC1,57.7%
16,Cn1cc(C(=O)NCCC(=N)N)cc1NC(=O)CN=C(N)N,105%
17,Nc1cccc2c(=S)c3ccccc3[nH]c12,87.5%
18,CCN1CCN(c2nc3ccccc3c3c(=O)c4cc(F)ccc4sc23)CC1,98.8%
19,Cc1ccc(N(CSc2ccc(Cl)cc2)CSc2ccc(Cl)cc2)cc1,86.2%

row,SMILES,growth
1,O=C1C(Cl)=C(NCCCN2CCOCC2)C(=O)c2ccccc21,104%
2,O=[N+]([O-])c1ccc(O)c2ncccc12,79.1%
3,O=C(Nc1ccccc1)Oc1cccc2cccnc12,93.9%
4,Cc1ccc(C)c2c1sc1nc3nc4sc5ccccc5n4c(=N)c3c(=O)n12,121%
5,O=C(c1ccccc1)C(Br)C(Br)c1cccc([N+](=O)[O-])c1 (configuration not stated),69.8%
6,COc1cc(/C=C2\C(=O)Nc3ccccc32)cc(OC)c1O,50.4%
7,O=c1ccc2ccccc2o1,101%
8,Cc1nc(-c2ccccc2)cc2c(O)c(C(=O)N/N=C/Cc3ccccc3)[nH]c(=O)c12,102%
9,CN1CCc2cccc3c2C1Cc1ccc(O)c(O)c1-3 (configuration not stated),117%
10,COc1cccc(C2C3=C(COC3=O)N(CCO)c3cc4c(cc32)CCC4)c1 (configuration not stated),36.8%
11,COc1cc(CNCCCN2C(=O)c3ccc4c5c(ccc(c35)C2=O)C(=O)N(CCCNCc2cc(OC)c(OC)c(OC)c2)C4=O)cc(OC)c1OC,-71.8% (active)
12,O=C1C=CC(=O)N1CCCCCCCCCCN1C(=O)C=CC1=O,96%
13,CCCCC/C=C\C/C=C/CCCCCCCCNC(=O)Nc1ccc([N+](=O)[O-])cc1,119%
14,Clc1ccc(C2=NN(c3ccccc3)[C@H](c3cn(-c4ccccc4)nc3-c3ccccc3)C2)cc1,97.7%
15,OB(O)c1ccccc1,107%
16,COc1cccc2c(=O)c3c(sc12)c(NCCN(C)C)nc1ccccc13,49.1%
17,O=C(N/N=C/c1ccc(F)cc1)c1[nH]c2ccc(I)cc2c1-c1ccccc1,71.9%
18,COc1ccc(-c2nc3sc(C)cn3c2/C=C/C(=O)c2cc(OC)c(OC)c(OC)c2)cc1,63%

# Source: PubChem BioAssay (NCI)
